High-throughput results as filed in PubChem BioAssay.
This is a sample that favours compounds with a hit; in the whole collection about 20% have one here.
Pf growth 96h: inhibits malaria parasite growth, 96 h. P. falciparum luciferase reporter growth, 96 h. Potency, µM (highest dose often 28.7 µM), usual class: inhibitors. 320,000 tested, 6.9% active
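Two parasite generations (96 h, 37 C, 5% CO2) of compound exposure in infected erythrocytes (0.05% parasitemia, 2% hematocrit). Luciferase-reporter P. falciparum; decreased luminescence indicates inhibited growth, aimed at apicoplast-acting delayed death.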
Shiga toxin inh: Shiga toxin inhibition. AID 2315. inhibition, % at 38.7 µM. Vero cells, Shiga toxin protein synthesis inhibition reporter. 290,000 tested, 9.2% active; in the data active = inhibition mostly above about 28%, no sharp cut-off; inactive = mostly below about 43%
HCMV antiviral: inhibitors of human cytomegalovirus | AID 1259415 | HFF cells, HCMV-luciferase reporter, 72 h; hits give low values | 410,000 tested, 4.5% active | activity change, negative = inhibition, % at 57.5 µM; in the data active = activity change below about -60%; inconclusive = no clear call, values can overlap the other calls; inactive = above about -39%
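Luciferase read-out from HCMV-luciferase-infected HFFs (MOI 1 PFU/cell) 72 h post infection at 37C; compounds added after 16 h cell attachment; activity normalized between buffer-only basal and Salinomycin (10uM) inhibitor controls.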
Pf growth 48h: P. falciparum growth inhibition at 48 hours (one generation) | 310,000 tested, 5.9% active | P. falciparum luciferase growth in erythrocytes, 48 h | AID 504832 | Potency, µM (highest dose often 28.7 µM), hits mostly inhibitors
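Read-out is firefly luciferase luminescence from an integrated reporter in P. falciparum, so falling signal marks reduced parasite growth. Infected erythrocytes were at 2% hematocrit and 0.1% parasitemia (final) in Albumax-supplemented RPMI 1640.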
Cycloheximide cs: affects cycloheximide protein synthesis inhibition readout, counter-screen; AID 2314; 300,000 tested, 12% active; max response, %; cell reporter, cycloheximide protein synthesis inhibition counterscreen; in the data active = max response mostly above about 13%, no sharp cut-off; inactive = mostly below about 14%; also: read at 38.3 µM for the half of the compounds with a filed dose
Large screens that a line does not name were inactive. Unless noted, calls follow the shape of the dose curve; as a rule, active = well fitted inhibition curve with a large enough effect; inconclusive = small, poorly fitted or top-dose-only effect, or another doubt; inactive = no such curve, though single readings can be large or run the other way.

Cc1ccc(OCC(=O)N2CCCc3ccccc32)cc1	Shiga toxin inh 32.6, Pf growth 48h inconclusive
COC(=O)c1sc(NC(=O)Cc2cccs2)nc1C	Pf growth 96h inconclusive, Shiga toxin inh 70.2, Cycloheximide cs 33.4
COc1cc2[nH]cc(C(=O)NCc3cccs3)c(=O)c2cc1OC	none (no result: Pf growth 96h, Shiga toxin inh, Pf growth 48h, Cycloheximide cs)
CC(C)CN(C(=O)CCC(=O)OCC(=O)NCCc1ccccc1)c1c(N)n(CC(C)C)c(=O)[nH]c1=O	none
O=C(Nc1ccc(F)cc1)Nc1ccc(NC(=O)c2ccccc2O)cc1	Pf growth 48h 11.7µM
COc1ccc(N2CCN(C(=O)c3c(C)oc4ncnc(N5CCCCC5)c34)CC2)cc1	none (no result: Pf growth 96h, Shiga toxin inh, Pf growth 48h, Cycloheximide cs)
CCN(C(=O)Cn1cnc2c1c(=O)n(C)c(=O)n2C)c1ccccc1C	none (no result: Pf growth 96h, Shiga toxin inh, Pf growth 48h, Cycloheximide cs)
COc1ccc(C(O)Cn2c(=N)n(CCCN(C)C)c3ccccc32)cc1 (stereo unspecified)	Pf growth 96h inconclusive, Pf growth 48h inconclusive
CS(=O)(=O)N1CCC(Oc2ccccc2C(=O)NC2CCCCCC2)CC1	Cycloheximide cs 17
CCCCN1C2=C(C(=O)CCC2)C(c2ccc(Cl)c(Cl)c2)C2=C1c1ccccc1C2=O (stereo unspecified)	Pf growth 96h inconclusive, Pf growth 48h inconclusive
Cc1ccc(NC(=O)c2cccc(S(C)(=O)=O)c2)cc1	Shiga toxin inh 97.3, Cycloheximide cs 32.6
CCOC(=S)SCC(=O)Nc1ncc(C)s1	Shiga toxin inh 68.2, Cycloheximide cs 39.4
O=C(Nc1nc(-c2cccs2)cs1)c1cccc(S(=O)(=O)N2CCCCC2)c1	Pf growth 96h inconclusive, Pf growth 48h inconclusive, Cycloheximide cs 17.6
Cc1c(-c2ccc(OCCN3CCOCC3)cc2)c(=O)oc2ccc3ccccc3c12	none (no result: Pf growth 96h, Shiga toxin inh, Pf growth 48h, Cycloheximide cs)
O=C(Nc1ccc(NC(=O)c2cccs2)cc1)c1ccccc1	Shiga toxin inh 46, Cycloheximide cs 24
CCN(CC)C(=O)Cn1cnc2sc(C(=O)N3CCN(Cc4ccc5c(c4)OCO5)CC3)c(C)c2c1=O	Pf growth 96h inconclusive, HCMV antiviral -97
COc1cccc(C2C3=C(N=c4s/c(=C\c5cccc(O)c5)c(=O)n42)c2ccccc2CC3)c1OC (stereo unspecified)	Pf growth 96h inconclusive, HCMV antiviral -96, Pf growth 48h 2.3µM
CCCNC(=O)C1(C)CCN(C(=O)c2ccccc2F)C1 (stereo unspecified)	none (no result: Pf growth 96h, Shiga toxin inh, Pf growth 48h, Cycloheximide cs)
NC1=C(O)C(=O)C(c2ccccc2)O1 (stereo unspecified)	none
Fc1ccc(NC(=S)Nc2nccs2)cc1	Pf growth 96h 0.29µM, Shiga toxin inh 75, HCMV antiviral -115, Pf growth 48h 13µM, Cycloheximide cs 50
COc1ccc(C(=O)Nc2ccc(NC(=O)c3ccccc3F)cn2)cc1	none
Cc1cc(C(=O)CSc2nncs2)c(C)n1Cc1ccco1	Shiga toxin inh 109, Cycloheximide cs 38
COc1ccc2c(c1)c([C@@H]1[C@H](C)[C@H]3CCCC[C@H]3CN1S(=O)(=O)c1ccc(C)cc1)cn2C	none (no result: Pf growth 96h, Shiga toxin inh, Pf growth 48h, Cycloheximide cs)
CCNC(=O)C1(C)CCN(C(=O)c2ccccc2F)C1 (stereo unspecified)	HCMV antiviral -98 (no result: Pf growth 96h, Shiga toxin inh, Pf growth 48h, Cycloheximide cs)
CC1CCC(N(CCCN)Cc2ccco2)CC1C (stereo unspecified)	none
O=C(NC(Cc1c[nH]c2ccccc12)C(=O)Nc1ccc(F)c([N+](=O)[O-])c1)c1cccs1 (stereo unspecified)	Pf growth 96h inconclusive, HCMV antiviral -87.5
C#CCN(C[C@@H]1[C@@H](OC(=O)NCCCCCC)[C@@H](OC(=O)NCCCCCC)Cn2c(=O)ccc(=O)n21)S(=O)(=O)c1ccc(C)cc1	HCMV antiviral -104 (no result: Pf growth 96h, Shiga toxin inh, Pf growth 48h, Cycloheximide cs)
COc1ccc(-c2nc(-c3ccccn3)ncc2S(C)(=O)=O)cc1	HCMV antiviral -61.1
COc1ccc(C(=O)Nc2cccc(N(C)S(C)(=O)=O)c2)cc1OC	Shiga toxin inh 60, Cycloheximide cs 26
Cc1nc2nc3c(cn2n1)C(=O)CCC3	none (no result: Pf growth 96h)
Cc1cc(C)cc(COn2ccnc2)c1	none
O=C(OCC(=O)N1CCOCC1)c1ccc(Br)cc1	Cycloheximide cs 20
O=C(NCc1ccc(Cl)cc1)c1ccc2ccccc2n1	Cycloheximide cs 20
CCOC(=O)CSc1nc(-c2ccc3c(c2)OCO3)ccc1C#N	Shiga toxin inh 78, Cycloheximide cs 52
COc1ccc(OCCNC(=O)C(c2ccccc2)c2ccccc2)cc1	Pf growth 48h 10.4µM
CCn1c(=S)[nH]c2scc(-c3cccs3)c2c1=O	HCMV antiviral -63.2
CC(=O)NC(CC(=O)OCC(=O)N1CCN(S(=O)(=O)c2ccc(C)cc2C)CC1)c1ccccc1 (stereo unspecified)	HCMV antiviral inconclusive, Pf growth 48h inconclusive (no result: Shiga toxin inh, Cycloheximide cs)
N=c1ccn2c(n1)OC1C(O)[C@@H](CO)O[C@H]12 (stereo partly specified)	none (no result: Pf growth 96h, HCMV antiviral, Pf growth 48h)
COc1ccc(NC(=O)Nc2cccs2)cn1	Cycloheximide cs 9.5
COc1cc(NC(=O)c2cccs2)ccc1NC(=O)Cc1ccccc1	Pf growth 96h inconclusive
